ssDAF12 agonist – S. stercoralis DAF-12 nuclear receptor activators, primary screen, cell-based, luminescence, HEK293, GRIP1 co-expression, lit1-tk-luc; HEK293 ssDAF-12/GRIP1 lit1-tk-luc reporter; % of 3 µM dafachronic acid response; activation, % at 6.8 µM; 370,000 compounds, 1% hits;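 active = activation above the mean over all tested compounds plus 3 SD, cut at about 0.9% in these data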;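 note: 0% = DMSO-only wells and 100% = 3 µM delta7-dafachronic acid wells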
DAX1 inh – DAX1 (NR0B1) inhibitors on StAR promoter, primary screen, cell-based, luminescence, SF-1 (NR5A1), full-length DAX-1; HEK293T StAR-luciferase reporter, SF-1/DAX-1 repression relief; inhibition, % at 6.8 µM; 370,000 compounds, 1.1% hits;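 active = inhibition above the mean over all tested compounds plus 3 SD, cut at about 3.6% in these data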;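 note: 0% = DAX-1 cells with DMSO and 100% = cells lacking DAX-1 with DMSO; higher inhibition means more luminescence from relief of DAX-1 repression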
hcDAF12 agonist – H. contortus DAF-12 nuclear receptor activators, primary screen, cell-based, luminescence, HEK293, lit1-tk-luc reporter | HEK293 hcDAF-12 lit1-tk-luc reporter; 0% DMSO, 100% Δ7-dafachronic acid | activation, % at 6.8 µM | 370,000 compounds, 1.4% hits;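 active = activation above the mean of all tested compounds plus 3 SD, cut at about 5.5% in these data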;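 note: 100% = response to 3 µM Δ7-dafachronic acid high control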
SMARCA2 act – SMARCA2 (BRM) function activators, primary screen, cell-based, luminescence, high throughput. MG213 cells, MMTV-luciferase reporter, dexamethasone, overnight. activation, % at 9.1 µM. AID 652017, 2013. 370,000 compounds, 1% hits; in the data active = activation above about 7.8%;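 note: 0% = vehicle wells and 100% = reference activator wells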
hgDAF12 agonist – H. glycines DAF-12 receptor agonists, primary screen, cell-based, luminescence, HEK293, GAL4 fusion, UAS-luciferase; 370,000 compounds, 1.8% hits; AID 687014, 2013; activation, % at 6.8 µM; Nuclear hormone receptor DAF-12 (Heterodera glycines), GAL4 fusion; HEK293 GAL4-hgDAF12 UAS-luciferase reporter, agonist luminescence; normalized to butyrate control;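 active = activation above a cutoff set at the mean of all screened compounds plus 3 SD, cut at about 10% in these data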;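 note: 0% = DMSO wells and 100% = sodium butyrate wells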
The depositor's hits bear a star; x = no result given. Rows were chosen to be rich in hits. Some 4.2% of all compounds tested hit in one or more screens of this group.

SMILES	ssDAF12 agonist	DAX1 inh	hcDAF12 agonist	SMARCA2 act	hgDAF12 agonist
O=C(Nc1nc(-c2cc(F)ccc2F)cs1)c1ccccn1	-0.7	-0.5	2.0	5.3	4.3
COC(=O)[C@]12C[C@H](CC(=O)N3CCN(C(=O)c4ccco4)CC3)C(=O)N(CCc3ccc(OC)c(OC)c3)C1=C[C@H](COCc1ccccc1)O[C@@H]2C	-1.1	-0.2	-1.4	-1.8	-1.8
CCOC(=O)c1cc2cc3ccccc3cc2[nH]1	1.0*	1.4	4.2	4.6	9.1
COCCNc1nc2cc(-c3ccc(F)cc3)sc2c(=O)n1C	-1.4	-0.7	-1.0	-4.7	11.7*
CC(=O)c1cc(-c2ccc3[nH]ccc3c2)c(=O)n2c1CCC2	-1.7	-0.1	1.3	3.6	-1.4
Cc1cc(SCc2ccc(Cl)cc2Cl)nc(=O)[nH]1	-1.2	-0.6	-0.7	-2.9	0.5
Nc1ccccc1-c1ccc(Cl)cc1	-1.2	4.1*	1.1	0.2	1.5
O=C(O)c1cc(S(=O)(=O)NC(Cc2c[nH]c3ccccc23)C(=O)O)ccc1Cl (stereo unspecified)	0.9*	-0.3	5.9*	0.3	2.2
O=C(O)CC/C(=N\NC(=O)c1ccncc1)c1ccccc1	-0.6	-0.5	-2.4	-5.1	1.5
CCOC(=O)N(C)[C@H]1C[C@H]2c3[nH]c4c(-c5ccc6c(c5)OCO6)cccc4c3CCN2C(=O)[C@H]1[C@H](C)O	-1.3	-1.0	-2.0	-3.4	-2.4
Cc1ccc(NC(=O)c2cc(N(C)C)ccc2[P+](=O)O)cc1	-0.5	3.7*	5.7*	5.1	11.0*
Oc1ccc(-c2cc(-c3ccc(O)cc3)nc(-c3ccccc3)n2)cc1	-2.0	-0.8	-2.5	-1.8	2.1
C=C(NC(=O)C(=C)NC(=O)c1csc(C2=NC3c4csc(n4)C4NC(=O)c5csc(n5)C(C(C)(O)C(C)O)NC(=O)C5CSC(=N5)/C(=C/C)NC(=O)C(C(C)O)NC(=O)c5csc(n5)C3(CC2)NC(=O)C(C)NC(=O)C(=C)NC(=O)C(=C)NC(=O)C(C(C)C)NC2C=Cc3c(C(C)O)cc(nc3C2O)C(=O)OC4C)n1)C(N)=O (stereo unspecified)	-0.8	-7.2	-2.6	8.6*	-10.0
O=C(O)c1[nH]c2ccccc2c1NS(=O)(=O)Cc1ccccc1	0.2	-0.9	6.0*	3.9	0.9
CCOC(=O)[C@H]1[C@H]2COc3ccc(OC)cc3[C@@H]2N2C(=O)CN(CCc3c[nH]c4ccccc34)C(=O)[C@@]12C	1.0*	0.3	4.9	-0.1	-1.3
COCC1CCN(C(=O)c2cc(COc3cc(C)c(Cl)c(C)c3)on2)C1 (stereo unspecified)	-0.3	1.3	6.3*	2.9	8.7
COC(=O)c1ccc2nc(-c3ccc(F)cc3)c(CC3CCCCC3)n2c1	1.1*	1.6	4.2	-0.5	5.5
CCC(=O)c1ccc(OCc2ccc(C#N)cc2)cc1	0.1	2.1	0.1	2.6	12.4*
CCOc1ccc(NC(=O)CN2CCN(c3ccccc3C)CC2)cc1S(=O)(=O)N1CCCC1	-1.7	-0.5	1.6	-0.8	1.1
ClC1(Cl)CC1CSc1nc2ccccc2[nH]1 (stereo unspecified)	-0.9	2.6	-0.9	2.5	12.3*
COc1cccc(-c2cc(C(C)=O)c3n(c2=O)CCC3)c1OC	-1.5	0.8	-1.3	-1.1	-0.1
O=C(O)c1cccc2c1C(=O)c1cc([N+](=O)[O-])cc([N+](=O)[O-])c1-2	0.9*	-0.2	0.2	2.8	0.1
CCOc1ccc2nc(SCC3CC3(Cl)Cl)[nH]c2c1 (stereo unspecified)	-1.3	0.2	1.3	4.8	11.6*
COc1cccc(C(=O)N/N=C(/CCC(=O)O)c2ccccc2)c1	-0.5	0.4	0.8	1.1	12.3*
Cc1cccc(C)c1NC(=O)C(C1CC1)n1c(=O)c(-c2ccco2)nc2ccccc21 (stereo unspecified)	-0.3	0.4	-0.2	-2.9	0.7
SMILES	ssDAF12 agonist	DAX1 inh	hcDAF12 agonist	SMARCA2 act	hgDAF12 agonist
Cc1ccc(OCC(=O)N2CCCCCCC2)cc1C	-0.7	0.5	0.8	1.1	5.1
Cc1ccc(S(=O)(=O)N2c3ccccc3C[C@H]2CCC(=O)c2ccccc2)cc1	-0.4	x	1.7	x	1.4
Nc1ccc(O)c([N+](=O)[O-])c1	-0.7	0.5	0.3	5.0	-1.6
N#Cc1ccc(/C=C2\CC3(OC(=O)c4cccc(F)c4)CCCN2C3)cc1 (stereo unspecified)	-1.6	-1.5	-0.7	-1.6	1.9
Cc1ccc2nc(-c3ccncc3)[nH]c2c1	0.2	2.5	3.7	3.0	11.3*
CCC[C@H]1[C@@H](NC(=O)c2ccc(OC)cc2)CC[C@@]23CCCN2C(=O)CCC[C@@H]13	-1.9	x	0.2	x	-1.6
CCC[C@H]1[C@@H](NC(=O)C2CCC2)CC[C@@]23CCCN2C(=O)CCC[C@@H]13	-1.0	x	-1.0	x	-2.0
CCOc1ccc(C(=O)NNC2CC(=O)N(Cc3ccc(Cl)cc3)C2=O)cc1OC (stereo unspecified)	-1.8	0.1	-0.2	0.7	-0.5
COc1ccc(CNCC#Cc2ccc(C(F)(F)F)cc2)c(OC)c1	-0.7	-0.5	1.1	-4.8	1.9
COC(=O)C1=CC(=O)N2CCN=C2S1	-0.4	-0.1	1.4	-1.1	0.8
CN(C)N1C(N)=C(C#N)C(c2cccs2)C2=C1CC(C)(C)CC2=O (stereo unspecified)	2.0*	0.4	-0.4	-3.1	-3.1
COc1ccc2c(c1)OC/C(=C/c1cccs1)C2=O	-0.4	4.2*	3.0	3.0	9.6
COc1ccc2nc(NC(=O)c3ccco3)sc2c1	-0.8	1.2	4.1	-1.4	5.7
CCC1CCCCN1C(=O)CSc1nnc2nc(C)cc(C)n12 (stereo unspecified)	-1.7	4.0*	-0.5	-3.0	1.4
O=C(CSc1nccc(-c2cccs2)n1)Nc1ccc(Cl)cc1	-0.9	-1.3	2.7	-5.2	-0.1
CC(=O)Nc1ccc(Oc2nc(-c3ccccn3)nc3ccccc23)cc1	0.0	0.0	-0.2	7.9*	4.9
COc1ccc([C@H]2CN(c3ccc(OC)cc3)C(=O)[C@@H]2CC(=O)Nc2ccccc2)cc1	-0.2	-1.3	-2.6	1.0	1.4
N#C/C(=C/c1ccc(N2CCCCC2)o1)C(=O)Nc1ccc(Cl)cc1	-1.6	1.2	-0.9	4.9	11.2*
COc1cccc2cc(C(=O)OCC(=O)N3CC(C)OC(C)C3)c(=O)oc12 (stereo unspecified)	-0.5	3.3	5.7*	3.0	9.5

Source: PubChem
